Each structure is given as a SMILES string. Screen size: about 310,000 compounds; about 18,000 (5.8%) were called active. Where a call stands in place of a potency, no number is given. Another 22% or so got no clear call; they are omitted. Calls follow the shape of the dose curve; as a rule, active = well fitted inhibition curve with a large enough effect; inconclusive = small, poorly fitted or top-dose-only effect, or another doubt; inactive = no such curve, though single readings can be large or run the other way. The sample as a whole holds a higher share of actives than the screen did.
Potency is read from the fitted curve at half-maximal effect.

The experiment is described as follows: Primary qHTS for delayed death inhibitors of the malarial parasite plastid, 48 hour incubation. To be noted: P. falciparum luciferase growth in erythrocytes; series mostly up to 28.7 µM. In outline:
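Parasite viability was followed by luminescence of a genomically integrated firefly luciferase. Cultures held 0.1% parasitemia at 2% hematocrit (final), incubated under 5% CO2 at 37 C.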
Background: Quantitative high-throughput screening tests each substance at several concentrations.
Consider `Cc1cccc(N(Cc2ccccc2)C(=O)c2cc(S(=O)(=O)N3CCOCC3)ccc2F)c1`, for which the Potency is 11.7 µM (active).

For the molecule `COc1ccccc1N(C)S(=O)(=O)c1ccc(Cl)c(C(=O)N2CCC(C(N)=O)CC2)c1`, the Potency entry was “inactive”.

As for `COc1ccc(NC(=O)CSc2ccc(-c3ccco3)nn2)c(OC)c1`, the Potency result was “inactive”.

`COc1ccccc1NC(=O)C(C)OC(=O)CC1CCCC1` (stereo not drawn): the Potency result is “inactive”.

In the case of `Cc1ccccc1NC(=O)CSc1nc2ccc(Nc3nc(N4CCOCC4)nc(N4CCOCC4)n3)cc2s1`, the Potency result is “inactive”.

Consider `Cn1nnnc1SCC(=O)N1CCN(Cc2ccccc2)CC1`, for which the Potency result is “inactive”.

Consider `COc1ccc(N(CC(=O)Nc2ccc(C)cc2C)S(=O)(=O)c2ccccc2[N+](=O)[O-])c(OC)c1`, for which the Potency is 9.28 µM (active).

With `O=[N+]([O-])c1ccc(S(=O)(=O)Nc2cccc(-c3ccc(N4CCCC4)nn3)c2)cc1`, the Potency result is “inactive”.

For `O=C(Nc1nnc(S(=O)(=O)N2CCOCC2)s1)c1cccc(Br)c1`, the Potency entry is “inactive”.

As to `Cc1sc2ncnc(Sc3nc4ccccc4s3)c2c1C`, the Potency was 1.85 µM (active).

For `COc1cccc(-c2ccc(SCC(=O)N3CCN(c4ccccc4)CC3)nn2)c1`, the Potency result was “inactive”.

As for `CCOC(=O)C1=C(CNC2CCCCC2)NC(=O)NC1c1cc(C)ccc1C` (stereo not drawn), the Potency was 10.4 µM (active).

For `COc1cccc(NC(=O)c2nn(-c3ccc(OC)cc3OC)c(=O)c3ccccc23)c1`, the Potency entry was “inactive”.

For `CCOc1ncccc1C(=O)OCC(=O)N1c2ccccc2CC1C` (stereo not drawn), the Potency entry was “inactive”.

For `O=C(CCNS(=O)(=O)c1ccccc1C(F)(F)F)Nc1ccncc1`, the Potency result was “inactive”.

`COc1ccccc1/C=N\Nc1cc(C)nc(-n2nc(C)cc2C)n1`: the Potency was 1.65 µM (active).

As for `Cc1ccc(C)c(N(CC(=O)NCc2ccco2)C(=O)CCC(=O)Nc2ccccn2)c1`, the Potency was 14.7 µM (active).

For the molecule `COc1ccc(CNC(=O)C(=O)NCC2OCCN2C(=O)c2ccc(OC)cc2)cc1` (stereo not drawn), the Potency entry is “inactive”.

In the case of `CC(OC(=O)/C=C/c1ccccc1)C(=O)Nc1ccc(C(N)=O)cc1` (stereo not drawn), the Potency entry was “inactive”.

For `Cc1cc(C(F)(F)F)nc(SCC(=O)Nc2nccs2)n1`, the Potency entry is “inactive”.

As to `NC(=O)Nc1cccc(C(F)(F)F)c1`, the Potency entry was “inactive”.

With `CCc1noc(C)c1C(=O)Oc1ccc(N(C)S(=O)(=O)c2ccc(C)c(C)c2)cc1`, the Potency entry was “inactive”.

As to `COc1ccc(CC(=O)Nc2ccc3c(c2)CCC3)cc1S(=O)(=O)N1CCOCC1`, the Potency entry is “inactive”.

In the case of `O=C(c1ccc2nc(N3CCOCC3)sc2c1)N1CCN(c2ccc(Cl)cc2)CC1`, the Potency result was “inactive”.

For `COc1ccc(S(=O)(=O)N(CC(=O)N/N=C/c2ccc(C(=O)O)cc2)Cc2ccccc2)cc1OC`, the Potency entry is “inactive”.

Turning to `O=C(CCCN1C(=O)/C(=C/c2ccco2)SC1=S)Nc1ccccc1`, the Potency result is “inactive”.

Regarding `CNS(=O)(=O)c1ccc(NC(=O)Nc2ccc3c(c2)OCO3)cc1`, the Potency result is “inactive”.

For the molecule `Oc1ccc2ccccc2c1N=Nc1nccs1`, the Potency is 13.1 µM (active).

In the case of `CCc1nn(CCCC(=O)NCc2ccc(C)cc2)c(=O)c2cc3occc3n12`, the Potency result was “inactive”.

Turning to `O=C(Cc1ccc2c(c1)CCCC2)Nc1ccccc1Cl`, the Potency was 11.7 µM (active).

On to `Cc1ccc(CS(=O)(=O)CCC(=O)NCc2ccc(F)cc2)cc1`, for which the Potency result is “inactive”.

In the case of `O=C(OCC1OC(Oc2ccc(O)cc2)C(O)C(O)C1O)c1ccccc1` (stereo not drawn), the Potency entry was “inactive”.

As to `OC(COc1ccc(F)cc1Cl)CN1CCc2ccccc2C1` (stereo not drawn), the Potency entry is “inactive”.

For `O=C(CSc1nnc(-c2ccco2)n1CC1CCCO1)c1ccccc1` (stereo not drawn), the Potency entry is “inactive”.

Turning to `CN(C)CCCN1C(=O)CSC1c1ccc([N+](=O)[O-])cc1` (stereo not drawn), the Potency entry is “inactive”.

As for `CCOc1cc(N2CCOCC2)c(OCC)cc1NC(=O)COc1cccc2cccnc12`, the Potency is 3.29 µM (active).

Regarding `COc1ccc2oc(=O)c(C(=O)N3CCN(c4ccccc4F)CC3)cc2c1`, the Potency entry was “inactive”.

Regarding `CCN(CC)CCNC(=O)c1ccc(NC(=O)c2c(F)cccc2Cl)cc1`, the Potency result is “inactive”.

Consider `Cc1ccc(C(C)C)c(OCCSc2nc3ccccc3n2CC(=O)O)c1`, for which the Potency entry was “inactive”.

For the molecule `COc1ccc(C(=O)NNc2cc(C)nc(NNC(=O)c3ccc(OC)cc3)n2)cc1`, the Potency result is “inactive”.

With `Cn1c(=O)oc2cc(S(=O)(=O)NCCC(=O)NCc3ccccc3Cl)ccc21`, the Potency entry is “inactive”.

Consider `Cc1cc(Oc2ccc(Cl)cc2)nc(SCC(=O)c2ccccc2)n1`, for which the Potency result is “inactive”.

`C=CCn1c(-c2ccccc2OCC)n[nH]c1=S`: the Potency result is “inactive”.

For `CCOC(=O)C1=C(COC(=O)[C@H](C)NS(=O)(=O)c2ccccc2F)NC(=O)NC1C` (stereo partly drawn), the Potency result is “inactive”.

On to `O=C(NCc1ccc(F)cc1)C1CCN(C(=O)Nc2ccc(F)cc2)CC1`, for which the Potency result is “inactive”.

`CC(=O)Nc1ccc(CN2CCC(Oc3ccc(C(=O)N4CCCC4)cc3)CC2)cc1`: the Potency entry was “inactive”.

Consider `COC(=O)CNC(=O)c1cc(-c2ccncc2)nc2ccccc12`, for which the Potency result is “inactive”.

`CCOC(=O)N1CCN(CCC(=O)Nc2ccccc2)CC1`: the Potency entry was “inactive”.

Regarding `C=CC[n+]1c(-c2ccc(C)cc2)csc1NNC(=O)Nc1ccccc1`, the Potency was 11.7 µM (active).

`Cc1ccc2c(c1)N(CC(=O)N1CCC(O)CC1)C(=O)CO2`: the Potency entry is “inactive”.

For the molecule `CC(C)c1ccc(N(C(=O)c2ccco2)C(C(=O)NC2CCCC2)c2cccnc2)cc1` (stereo not drawn), the Potency is 9.28 µM (active).

As for `CC(=O)Nc1ccc(NC(=O)C2CCCN2S(=O)(=O)c2cccc(C(F)(F)F)c2)cc1` (stereo not drawn), the Potency entry is “inactive”.

For `C/C(=N/NC(=O)c1ccn(C)n1)c1ccncc1`, the Potency entry was “inactive”.

Consider `O=C(Nc1ccc(S(=O)(=O)N2CCCCC2)cc1)C1CCN(C(=O)c2ccc(F)cc2)CC1`, for which the Potency is 9.28 µM (active).

With `Cc1ccc(C(=O)C[n+]2cc(-c3ccccc3)n3c2CCCCC3)cc1`, the Potency is 1.85 µM (active).

Consider `CCOC(=O)N1CCN(Cc2nnc(-c3ccccc3Cl)o2)CC1`, for which the Potency result is “inactive”.

On to `Cc1ccc(C)c(OCCC(=O)OCC(=O)NC(=O)NCc2ccccc2)c1`, for which the Potency entry was “inactive”.

On to `O=C(NNc1ccccc1Cl)C(O)(c1cccc(C(F)(F)F)c1)c1cccc(C(F)(F)F)c1`, for which the Potency is 3.29 µM (active).

With `O=C(Cn1cnc2ccccc21)Nc1ccccc1-c1ccccc1`, the Potency entry is “inactive”.

With `COC(=O)C1C(=O)NCC1c1ccc(OC)cc1` (stereo not drawn), the Potency result was “inactive”.

For `Cc1ccc(N(CC(=O)Nc2cccc(N(C)S(C)(=O)=O)c2)S(C)(=O)=O)cc1`, the Potency result is “inactive”.

On to `O=C(CCNC(=O)c1ccc(Br)cc1)Nc1cccc(S(=O)(=O)N2CCCCC2)c1`, for which the Potency entry was “inactive”.

Turning to `Cc1ccc2c(c1)C1CN(C)CCC1N2C(=S)Nc1ccc(OC(F)F)cc1` (stereo not drawn), the Potency entry was “inactive”.

With `Cc1cc(=O)[nH]c(Nc2cccc(Br)c2)n1`, the Potency result was “inactive”.

As for `COc1ccc(C2NC(=O)N(C)C(C)=C2[N+](=O)[O-])cc1` (stereo not drawn), the Potency entry is “inactive”.

For `O=C(CSc1nc2ccccc2c(=O)n1CCCO)NC1CC1`, the Potency result is “inactive”.

Take `CCS(=O)(=O)Nc1ccc(C2=NN(C(C)=O)C(c3cccs3)C2)cc1` (stereo not drawn): the Potency entry was “inactive”.

Take `CCn1cc(C(=O)N2CC(C)CC(C)C2)c(=O)c2cc(S(=O)(=O)N3CCCC3)ccc21` (stereo not drawn): the Potency result is “inactive”.

The record behind these values is PubChem BioAssay AID504832 (National Center for Advancing Translational Sciences (NCATS), 2011).
